High-throughput results: PubChem, Emory University Molecular Libraries Screening Center
Not all results are given here.
Measles inh – inhibitors of measles virus growth in infected cells; infected Vero cells, GFP fluorescence, 64 h; hits give low values; 33,000 tested, 0.1% active; z-score (no concentration beside the values); in the data active = z-score below about -3
* hit, by the source's call.

SMILES	Measles inh
COC(=O)c1ccc(C(=O)OC)c(NC(=O)NS(=O)(=O)c2ccc(C)cc2)c1	1.6
CCn1c(=NC(=O)c2ccc(S(=O)(=O)N3CCCC3)cc2)sc2cccc(Cl)c21	1.1
COc1ccc(C2C(C(=O)OCCOc3ccccc3)=C(C)NC3=C2C(=O)CC(c2ccc(Cl)cc2)C3)cc1 (stereo unspecified)	-0.08
COc1ccc(C2N(c3ccccc3)CCN2c2ccccc2)cc1[N+](=O)[O-]	-1.3
Cc1ccc(C(=O)Nc2ccc(-c3nc4ncccc4o3)cc2)c(Cl)c1	-0.33
COC(=O)c1nc2n(n1)C(c1cccc(Cl)c1)C(C(=O)OC1CCCCC1)=C(C)N2 (stereo unspecified)	0.42
